Results filed as inconclusive are left out. Where a call stands in place of a potency, no number is given. Active and inactive are the calls of the source. The call rests on the fitted dose curve; in most records, active means well fitted inhibition curve with a large enough effect; inconclusive means small, poorly fitted or top-dose-only effect; inactive means no such curve, though single readings can be large or run the other way. Where a SMILES comes first, the peptide text is derived from it. [ ]: non-standard residue; d: D form. PhLac = O=C(O)[CH](O)Cc1ccccc1; NMeV = CN[CH](C(=O)O)C(C)C
system: Zika virus NS2B-NS3 protease (linked construct); assay: Primary screen NINDS Rhodamine qHTS for Zika virus inhibitors (AID 1347160); conditions: purified NS2B-NS3 protease, Rhodamine110 substrate fluorescence; series mostly up to 57.1 µM; further: nearly all actives have a fitted effect of over 55% in size
In short: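 Single-chain NS2B-NS3 protease, 25 nM, pH 8.0; compounds preincubated 15 min. Activity: Rhodamine110 release from 1.5 microM substrate over 15 min, room temperature, data fitted to 4-parameter Hill.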

| SMILES | Potency |
| --- | --- |
| O=C(/C=C/c1ccccc1)OCC1=CC[C@@H]2C(C(=O)O)=CO[C@@H](O[C@@H]3O[C@H](CO)[C@@H](O)[C@H](O)[C@H]3O)[C@H]12 | inactive |
| CC(C)C(C(=O)N1CCCC1C(=O)O)N(C)C(=O)C(O)Cc1ccccc1 (centres undefined) (H-[PhLac]-[NMeV]-Pro-OH; configuration not given here) | inactive |
| c1ccc(Cc2ncc3c(n2)CCNCC3)cc1 | inactive |
| CC1(C)CCC2(C(=O)OC3OC(COC4OC(CO)C(O)C(O)C4O)C(O)C(O)C3O)CCC3(C)C(=CCC4C5(C)CCC(O)C(C)(C(=O)O)C5CCC43C)C2C1O (centres undefined) | inactive |
| C[C@@H]1O[C@@H](O[C@H]2[C@H](OC(=O)C34CCC(C)(C)CC3C3=CCC5C6(C)CC(O)C(O[C@@H]7O[C@H](CO)[C@@H](O)[C@H](O)[C@H]7O)C(C)(C(=O)O)C6CCC5(C)C3(CO)CC4)O[C@H](C)[C@H](O)[C@@H]2O)[C@H](O)[C@H](O)[C@H]1O[C@@H]1OC[C@@H](O)[C@H](O)[C@H]1O (some centres undefined) | inactive |
| CC(C)NC[C@H](O)COc1ccc(CCOCC2CC2)cc1 | inactive |
| COc1ccc2c(c1)O[C@H](O[C@@H]1O[C@H](CO)[C@@H](O)[C@H](O)[C@H]1O)C(=O)N2 | inactive |
| C=C(C)[C@@H]1CC[C@](C)(O)[C@@H](OC(=O)c2ccccc2)C1 | inactive |
| C[C@@H]1CC[C@H]2C(C)(C)[C@H](O)[C@H](O)C[C@]2(C)[C@@]12Cc1c(O)cc3c(c1O2)CNC3=O | inactive |
